# Data from PubChem BioAssay (EPA / NIEHS).
# Records with an inconclusive call do not appear. Calls of active or inactive are those of the source. Rule for the calls: active = hit-call score of the fitted dose curve at least 0.9, where 1 is the maximum; inconclusive = response in the unintended direction; inactive = score below 0.9.
# Biological target: Retinoic acid receptor RXR-alpha (Homo sapiens) (UniProt P19793)
# Test: OT_NURR1_NURR1RXRa_0480: Odyssey Thera (OT) 8-hour HEK293T Protein Complementation Assay for Nurr1/retinoid X receptor (RXR) (AID 2283385)
# Procedure: OT_NURR1_NURR1RXRa_0480 is a cell-based assay that uses HEK293T, a human kidney cell line, with measurements taken at 8 hours after chemical dosing in a 384-well plate.OT_NURR1_NURR1RXRa_0480 is one of one assay component(s) measured or calculated from the OT_NURR1_NURR1RXRa_0480 assay. It is designed to make measurements of protein fragment complementation, a form of binding reporter, as detected with fluorescence intensity signals by Protein-fragment Complementation technology.Data from the assay component OT_NURR1_NURR1RXRa_0480 was analyzed into 1 assay endpoint. This assay endpoint, OT_NURR1_NURR1RXRa_0480, was analyzed in the positive analysis fitting direction relative to DMSO as the negative control and baseline of activity. Using a type of binding reporter, measures of receptor for gain-of-signal activity can be used to understand the binding at the pathway-level as they relate to the gene RXRA. Furthermore, this assay endpoint can be referred to as a primary readout, because the performed assay has only produced 1 assay endpoint. To generalize the intended target to other relatable targets, this assay endpoint is annotated to the nuclear receptor intended target family, where the subfamily is non-steroidal.
# Protein-fragment complementation assay, or PCA, is a method for the identification and quantification of protein-protein interactions. In the PCA, the proteins of interest ("bait" and "prey") are each covalently linked to fragments of a third protein (e.g. DHFR, which acts as a "reporter"). Interaction between the bait and the prey proteins brings the fragments of the reporter protein in close proximity to allow them to form a functional reporter protein whose activity can be measured.
# Sequence of Retinoic acid receptor RXR-alpha (Homo sapiens) (P19793 whole entry, looked up): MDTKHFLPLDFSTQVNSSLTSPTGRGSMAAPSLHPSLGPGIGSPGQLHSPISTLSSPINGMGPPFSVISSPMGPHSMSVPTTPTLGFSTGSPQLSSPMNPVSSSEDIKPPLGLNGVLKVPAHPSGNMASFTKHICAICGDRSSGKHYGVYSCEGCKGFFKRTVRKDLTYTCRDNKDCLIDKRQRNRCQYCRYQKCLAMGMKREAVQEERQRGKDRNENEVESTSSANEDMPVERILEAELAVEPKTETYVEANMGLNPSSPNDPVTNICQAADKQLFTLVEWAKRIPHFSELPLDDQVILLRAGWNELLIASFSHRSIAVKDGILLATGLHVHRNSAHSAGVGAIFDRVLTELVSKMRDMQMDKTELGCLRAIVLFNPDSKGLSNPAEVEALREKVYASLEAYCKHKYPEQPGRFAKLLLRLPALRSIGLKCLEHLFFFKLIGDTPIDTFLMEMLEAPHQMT
Compound,AC50,outcome
C(=C(c1ccccc1)c1ccccc1)c1ccccc1,90.2 µM (active),–
CCCCC(CC)COP(=O)(O)OCC(CC)CCCC (stereo unspecified),–,inactive
CCCCCCOC(=O)c1ccccc1O,–,inactive
c1ccc(B(c2ccccc2)c2ccccc2)cc1,–,inactive
CCCCOc1ccc(N)cc1,–,inactive
C1COCCN1,–,inactive
CCCCCCOC(=O)c1ccccc1,–,inactive
CC/C=C\CCOC(C)=O,–,inactive
CCCCCCC(C)OC(=O)CCCCC(=O)OC(C)CCCCCC (stereo unspecified),–,inactive
OC[C@@H](O)[C@@H](O)[C@H](O)[C@@H](O)CO,–,inactive
CCN(Cc1cccc(S(=O)(=O)O)c1)c1ccc(C(=C2C=CC(=[N+](CC)Cc3cccc(S(=O)(=O)O)c3)C=C2)c2ccc(O)cc2S(=O)(=O)[O-])cc1,–,inactive
CNC(=S)NC,–,inactive
C#C[C@]1(O)CC[C@H]2[C@@H]3CCc4cc(OC)ccc4[C@H]3CC[C@@]21C,–,inactive
O=S(=O)(O)c1ccc2ccccc2c1,–,inactive
COC(=O)C1CCC(C(=O)OC)CC1 (stereo unspecified),–,inactive
CC(CCl)OP(=O)(OC(C)CCl)OC(C)CCl (stereo unspecified),–,inactive
